Assay outcomes from PubChem BioAssay.
Shown are actives, neighbours in structure and some others; about 1.3% of the full set was active somewhere.
AGP1 TOR yeast – alters AGP1-GFP fluorescence in TOR pathway yeast screen. S. cerevisiae AGP1-GFP multiplex flow cytometry, 3 h; GFP as percent of DMSO wells. GFP response vs DMSO, % at 10 µM. 0.02% of 320,000 active;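 active = GFP response relative to DMSO above a set limit, near screen average plus 3 SD, cut at about 150% in these data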;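 also: median GFP channel fluorescence of the gated AGP1 strain per well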
CIT2-GFP yeast – modulators of TOR pathway CIT2-GFP in S. cerevisiae; S. cerevisiae CIT2-GFP strain, flow cytometry, 3 h; 100 means same as DMSO wells; GFP response vs DMSO, % at 10 µM; 0.065% of 320,000 active; AID 2029;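 active = GFP response relative to DMSO above a set limit, near the screen mean plus 3 SD, cut at about 150% in these data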;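 also: ratio of well median GFP fluorescence to mean of DMSO wells on the plate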
Efflux pump mplx – blocks antifungal efflux pumps in multiplex yeast assay; AID 485275; inhibition, % at 10 µM; S. cerevisiae Candida pump triplex, Nile Red efflux; 0.44% of 330,000 active;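 active = plate passing quality check with inhibition over a set limit, or well fluorescence over plate mean plus 4 SD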;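 also: Nile Red retained in pooled yeast measured as flow cytometry median fluorescence; higher means more Nile Red kept so more efflux inhibition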
MEP2-GFP yeast – modulators of TOR pathway MEP2-GFP in S. cerevisiae; GFP response vs DMSO, % at 10 µM; 0.51% of 330,000 active; S. cerevisiae MEP2-GFP strain, flow cytometry GFP, 3 h; 100% = DMSO control level; AID 2016;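 active = GFP response versus DMSO above a set limit, roughly screen mean plus 3 SD, cut at about 180% in these data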;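 also: median GFP fluorescence of the barcode-gated MEP2-GFP cells per well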
LAP4-GFP MLPCN – yeast TOR pathway LAP4-GFP modulation; 0.34% of 320,000 active; S. cerevisiae LAP4-GFP multiplex, flow cytometry GFP, 3 h; median GFP as percent of DMSO wells; GFP response vs DMSO, % at 10 µM;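 active = GFP response vs DMSO above a set limit, about the screen mean plus 3 SD, cut at about 150% in these data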
RPL19A-GFP yeast – modulators of TOR pathway RPL19A-GFP in S. cerevisiae | S. cerevisiae RPL19A-GFP strain, flow cytometry, 3 h; stronger effect = lower value | percent response vs DMSO, % at 10 µM | 0.3% of 330,000 active | AID 2025;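 active = percent response vs DMSO below 50%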;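 also: median channel GFP fluorescence of the barcoded RPL19A-GFP strain; lower means less RPL19A-GFP as with rapamycin TOR inhibition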
Cmpd fluor yeast – compound fluorescence in yeast efflux pump counter-screen | fluorescence ratio to DMSO, % at 10 µM | S. cerevisiae AD/pABC3, flow cytometry | shares compounds with Efflux pump mplx | AID 588517 | 4% of 1,700 active;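 active = fluorescence ratio to DMSO above its plate's cutoff, the plate mean ratio plus 5 SD, cut at about 210% in these data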;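 also: unstained yeast with no Nile Red so the signal is compound autofluorescence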
CaMdr1 efflux inh – inhibitors of Candida albicans Mdr1 efflux pump; shares compounds with Efflux pump mplx; inhibition, % at 10 µM; S. cerevisiae AD/CaMDR1, Nile Red efflux, flow cytometry; AID 588518; 1% of 1,700 active; in the data active = inhibition above about 26%;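 also: higher means more Nile Red retained so more efflux inhibition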
Cdr2 pump inh – blocks the Candida albicans Cdr2 efflux pump in yeast; shares compounds with Efflux pump mplx; S. cerevisiae AD/CaCDR2, Nile Red retention, flow cytometry; Nile Red retention ratio vs DMSO, % at 10 µM; 4% of 1,700 active; AID 588520; in the data active = Nile Red retention ratio vs DMSO above about 190%;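 also: higher ratio means more blocking of Cdr2 efflux of the dye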
CaCdr1 efflux inh – Candida Cdr1 efflux pump inhibition; shares compounds with Efflux pump mplx; S. cerevisiae AD/CaCDR1, Nile Red efflux, flow cytometry; inhibition, % at 10 µM; 1% of 1,700 active; AID 588522;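 active = inhibition above the screen-wide mean plus twice its standard deviation, cut at about 32% in these data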
Hits are given with their value; 0 = inactive; ? = inconclusive; - = no result given; [ ] = another dose, or the depositor's remark.

SMILES	AGP1 TOR yeast	CIT2-GFP yeast	Efflux pump mplx	MEP2-GFP yeast	LAP4-GFP MLPCN	RPL19A-GFP yeast	Cmpd fluor yeast	CaMdr1 efflux inh	Cdr2 pump inh	CaCdr1 efflux inh
COc1cccc(NC(=S)N2CCc3cc(OC)c(OC)cc3C2)c1	0	0	0	0	0	0	0	0	0	0
O=C(COC(=O)c1cc(Cl)cc(Cl)c1)NCCN1C(=O)CSC1=O	0	0	0	0	0	0	0	0	0	0
CC(C)c1nc(C(N)=O)c2[nH]c(=O)n(-c3ccc(F)cc3)c2n1	0	0	0	0	0	0	-	-	-	-
COc1ccc2c(c1)N(C)/C(=C/c1cccc[n+]1C)S2	0	0	1.1	0	0	0	0	0	0	0
O=C(NCc1ccccn1)C1CCN(S(=O)(=O)c2cccs2)CC1	0	0	0	0	0	0	-	-	-	-
O=c1c(Cl)c(O)c2cccc3c4ccccc4n1c23	0	0	0	0	0	0	-	-	-	-
COc1cc(/C=C/C(=O)c2ccc([N+](=O)[O-])o2)ccc1O	0	?	0.8	0	232[may fluoresce violet]	0	0	0	0	0
CC1CN(S(=O)(=O)c2ccc(C(=O)Nc3ccccc3F)cc2)CC(C)O1 (stereo not given)	0	0	0	0	0	0	-	-	-	-
Cc1ccc2c(c1)[C@H]1[C@H](CO2)[C@H](c2ccccc2)[C@]2(C)C(=O)Nc3cc(F)c(F)cc3C(=O)N12	0	0	0	0	0	0	0	0	0	0
O=C(NCC1CCCO1)C1CCCN(S(=O)(=O)c2cccc(C(F)(F)F)c2)C1 (stereo not given)	0	0	1.3	0	0	0	0	0	0	0
O=C(N/N=C/c1cccc(F)c1)c1c(O)c2c([nH]c1=O)CCCC2	0	0	8.9	0	0	0	0	0	0	0
COc1ccc2c(c1)[C@H]1[C@H](CO2)[C@H](c2ccccc2)[C@]2(C)C(=O)Nc3cc(C)ccc3C(=O)N12	0	0	0	0	0	0	-	-	-	-
CC(C)n1nccc1N(Cc1ccc(C#N)cc1)S(=O)(=O)c1ccccc1	0	0	0	0	0	0	-	-	-	-
Cc1cc2ccccc2n1CCNC(=O)c1ccc(Br)o1	0	0	1.3	0	0	0	0	0	0	0
CC(=O)c1cccc(NC(=O)CCc2nnc3ccc(NCc4ccc5c(c4)OCO5)nn23)c1	0	0	0	0	0	0	-	-	-	-
CCCN(CCC)C(=O)Cn1c(=O)n(CCCCCC(=O)Nc2ccccc2)c(=O)c2sccc21	0	0	18.9	0	0	0	0	0	0	0
Cc1cccc(C)c1OCc1cc(C(=O)N2CCNC(=O)C2)no1	0	0	0	0	0	0	0	0	0	0
COCCN(C(=O)CSc1nnc(-c2ccc(C(C)(C)C)cc2)n1N)c1c(N)n(CC(C)C)c(=O)[nH]c1=O	0	0	0	0	0	0	-	-	-	-
Cc1nc(C(=O)Nc2ccc(Cl)cc2Cl)nn1-c1cc(OC(C)C)c(Cl)cc1Cl	0	0	1.3	0	0	0	0	0	0	0
Cc1cccc(CS(=O)(=O)Cc2ccc(C(=O)NCc3ccco3)o2)c1	0	0	12.6	0	0	0	0	0	0	0
COc1ccccc1CCC(=O)Nc1nccs1	0	0	0	0	0	0	-	-	-	-
CCN(Cc1ccccc1)S(=O)(=O)c1c(C(=O)N2CCCC2)c(C)n(C)c1C	0	0	0	0	0	0	-	-	-	-
O=C(O)c1cc(Br)ccc1NS(=O)(=O)c1cccc2nsnc12	0	0	0	0	0	0	-	-	-	-
Cc1ccccc1OCc1nc2ccccc2n1C	0	0	0	0	0	0	-	-	-	-
NC(=O)c1c(NC(=O)CSc2nnc(Cc3ccccc3)n2Cc2ccco2)sc2c1CCC2	0	0	0	0	0	0	-	-	-	-
SMILES	AGP1 TOR yeast	CIT2-GFP yeast	Efflux pump mplx	MEP2-GFP yeast	LAP4-GFP MLPCN	RPL19A-GFP yeast	Cmpd fluor yeast	CaMdr1 efflux inh	Cdr2 pump inh	CaCdr1 efflux inh
CCOC(=O)Cn1c2c(c(=N)c3c1CCC3)CCC2	0	0	0	0	0	0	-	-	-	-
Cn1c(=O)c2c(nc(SCC(=O)N3CCCCCC3)n2C)n(C)c1=O	0	0	0	0	0	0	-	-	-	-
O=C(c1ccccc1OCc1ccccc1Br)N1CCN(c2ncccn2)CC1	0	0	0	0	0	0	-	-	-	-
COc1cc2c(cc1OC)C(=O)N1[C@H]3c4cc(C)ccc4OC[C@@H]3[C@H](c3ccccc3)[C@]1(C)C(=O)N2	0	0	0	0	0	0	0	0	0	0
NC(=O)NN=C1C2CCCC1C(c1ccccc1)NC2c1ccccc1 (stereo not given)	0	0	0	0	0	0	-	-	-	-
ClCc1cc2ccccc2nc1Cl	0	0	0	0	0	0	-	-	-	-
CS(=O)(=O)c1ccc(Cl)c(NC(=O)c2cccc(Br)c2)c1	0	0	5.8	0	0	0	0	0	0	0
COc1ccc(CN2CCNC(=O)C2CC(=O)NC2CCCC2)c(C)c1C (stereo not given)	0	0	0	0	0	0	-	-	-	-
Cc1c2cc[n+](CCN3CCCCC3)cc2c(C)c2c1[nH]c1ccc(O)cc12	-	-	-	-	-	-	0	0	0	0
Cc1ccc(CSc2nc3ccncc3n2CC(=O)Nc2cc(C)cc(C)c2)cc1	0	0	0	0	0	0	-	-	-	-
Cn1cc(P(=S)(N2CCOCC2)N2CCOCC2)cc1P(=S)(N1CCOCC1)N1CCOCC1	0	0	0	0	0	0	-	-	-	-
Cn1cc(-c2nnc(-c3ccccc3)o2)c2ccccc21	0	0	0	0	0	0	-	-	-	-
O=C(Cc1ccccc1)NN1C(=O)/C(=C/c2ccc(C(=O)O)cc2)SC1=S	0	0	0	0	0	0	0	0	0	0
CC(C)(C)c1ccc(-n2ncc3c2CCCC3NC(=O)c2csnn2)cc1 (stereo not given)	0	0	0	0	0	0	-	-	-	-
O=[N+]([O-])c1ccc(N2N=C(c3ccco3)CC2c2ccccc2)cc1 (stereo not given)	0	223.4	0.5	0	0	0	0	0	0	0
O=C(COC(=O)c1cccc(Cl)c1)NCCN1C(=O)CSC1=O	0	0	0	0	0	0	0	0	0	0
CCOC(=S)SCc1cn2cccc(C)c2n1	0	0	0	0	0	0	-	-	-	-
